Experimental data taken from PubChem BioAssay.
Active and inactive are the calls of the source.

Key:
[1] = E. coli DRC41 culture turbidity changes, primary screen, E. coli filamentation inducer project, strain DRC41, OD650, 48 h (AID 1152);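 further: E. coli MC1000 strain DRC41 lacking acrAB efflux pump and sulA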; conditions: E. coli DRC41 (acrAB sulA), higher = more signal, called active from +8 up or from −8 down
[2] = small-molecule binders of probe aLefty1, primary screen, biochemical, small-molecule microarray, 635/667 nm fluorescence (AID 1153); conditions: higher = more signal;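 further: score merges spot fluorescence with signal-to-noise ratio from the scanned slide images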
[3] = PSAC antagonists in infected red cells, primary screen, cell-based, P. falciparum Indochina, OD700, 1 h (AID 1154); conditions: P. falciparum Indochina infected RBC osmotic lysis, higher = more signal, called active from +8 up or from −8 down
[4] = PSAC antagonists in infected red cells, primary screen, cell-based, P. falciparum Indochina, OD700, 2 h (AID 1155);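 further: lysis reports solute entry through the parasite surface anion channel PSAC; channel blockers reduce lysis of infected cells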; conditions: P. falciparum Indochina infected erythrocytes, osmotic lysis OD700; higher = more signal, called active from +8 up or from −8 down
[5] = osmotic lysis modulators in infected erythrocytes, primary screen, PSAC antagonist project, cell-based, P. falciparum Indochina, OD700, 3 h (AID 1156); conditions: higher = more signal, called active from +8 up or from −8 down
[6] = PSAC antagonists in infected red cells, primary screen, cell-based, P. falciparum Indochina, OD700, 18 h (AID 1157); conditions: P. falciparum Indochina infected erythrocytes, osmotic lysis OD700, 18 h; higher = more signal, called active from +8 up or from −8 down
[7] = modulators of S6 phosphorylation in cells, primary screen, cell-based, A549, cytoblot, luminescence, serum-stimulated (AID 1158); conditions: A549 phospho-S6 cytoblot, 5 h, higher = more signal;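 further: serum-stimulated A549 lung adenocarcinoma cells; signal is phosphorylated S6 detected by cytoblot immunostaining with HRP secondary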
[8] = target: NADPH oxidase 2 (Homo sapiens) (UniProt P04839); assay: NOX2-dependent H2O2 signal modulators, primary screen, NOX inhibitor project, cell-based, HEK293-NOX2, PMA-stimulated, Amplex Red fluorescence (AID 1159); conditions: 45 min, higher = more signal, called active from +8 up or from −8 down; further: test concentration not given here
Sequence of NADPH oxidase 2 (Homo sapiens) (P04839 whole entry, looked up): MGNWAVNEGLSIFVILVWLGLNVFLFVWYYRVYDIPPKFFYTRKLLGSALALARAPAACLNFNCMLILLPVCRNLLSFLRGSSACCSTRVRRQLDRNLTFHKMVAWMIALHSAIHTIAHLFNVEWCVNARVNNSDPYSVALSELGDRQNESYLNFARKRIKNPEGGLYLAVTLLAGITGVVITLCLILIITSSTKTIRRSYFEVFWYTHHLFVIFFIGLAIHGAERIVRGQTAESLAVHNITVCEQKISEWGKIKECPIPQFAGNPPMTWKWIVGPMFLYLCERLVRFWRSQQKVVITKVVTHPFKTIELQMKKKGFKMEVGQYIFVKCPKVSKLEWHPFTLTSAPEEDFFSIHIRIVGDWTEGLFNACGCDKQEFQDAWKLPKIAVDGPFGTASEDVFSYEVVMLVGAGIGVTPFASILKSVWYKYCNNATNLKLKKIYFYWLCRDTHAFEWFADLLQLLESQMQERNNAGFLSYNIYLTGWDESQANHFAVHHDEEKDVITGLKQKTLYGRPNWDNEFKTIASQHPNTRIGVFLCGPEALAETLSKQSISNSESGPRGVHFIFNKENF

[9] = target: NADPH oxidase 4 (Homo sapiens) (UniProt Q9NPH5); assay: NOX4-dependent H2O2 signal modulators, primary screen, NOX inhibitor project, cell-based, HEK293-NOX4, tetracycline-induced, Amplex Red fluorescence (AID 1160); conditions: 45 min, higher = more signal, called active from +8 up or from −8 down
Sequence of NADPH oxidase 4 (Homo sapiens) (Q9NPH5 whole entry, looked up): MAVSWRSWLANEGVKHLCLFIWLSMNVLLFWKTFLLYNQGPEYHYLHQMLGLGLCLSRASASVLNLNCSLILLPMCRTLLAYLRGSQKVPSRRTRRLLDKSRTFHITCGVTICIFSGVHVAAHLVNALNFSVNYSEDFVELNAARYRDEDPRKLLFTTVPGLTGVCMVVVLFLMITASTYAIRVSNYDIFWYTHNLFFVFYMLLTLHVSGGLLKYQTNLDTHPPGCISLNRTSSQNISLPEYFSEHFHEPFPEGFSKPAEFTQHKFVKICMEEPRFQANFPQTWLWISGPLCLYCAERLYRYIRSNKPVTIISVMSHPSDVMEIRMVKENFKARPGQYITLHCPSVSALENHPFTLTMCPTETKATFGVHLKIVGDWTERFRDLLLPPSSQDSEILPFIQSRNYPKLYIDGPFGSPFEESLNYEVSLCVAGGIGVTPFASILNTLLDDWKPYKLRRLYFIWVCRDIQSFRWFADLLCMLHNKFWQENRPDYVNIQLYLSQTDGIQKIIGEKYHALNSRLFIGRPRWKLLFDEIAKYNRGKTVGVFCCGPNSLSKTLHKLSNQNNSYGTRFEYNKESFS

[10] = target: NADPH oxidase 5 (Homo sapiens) (UniProt Q96PH1); assay: NOX5-dependent H2O2 signal modulators, primary screen, NOX inhibitor project, cell-based, HEK293-NOX5, Amplex Red fluorescence (AID 1161); conditions: HEK293-NOX5, ionomycin, 45 min, higher = more signal
Sequence of NADPH oxidase 5 (Homo sapiens) (Q96PH1 whole entry, looked up): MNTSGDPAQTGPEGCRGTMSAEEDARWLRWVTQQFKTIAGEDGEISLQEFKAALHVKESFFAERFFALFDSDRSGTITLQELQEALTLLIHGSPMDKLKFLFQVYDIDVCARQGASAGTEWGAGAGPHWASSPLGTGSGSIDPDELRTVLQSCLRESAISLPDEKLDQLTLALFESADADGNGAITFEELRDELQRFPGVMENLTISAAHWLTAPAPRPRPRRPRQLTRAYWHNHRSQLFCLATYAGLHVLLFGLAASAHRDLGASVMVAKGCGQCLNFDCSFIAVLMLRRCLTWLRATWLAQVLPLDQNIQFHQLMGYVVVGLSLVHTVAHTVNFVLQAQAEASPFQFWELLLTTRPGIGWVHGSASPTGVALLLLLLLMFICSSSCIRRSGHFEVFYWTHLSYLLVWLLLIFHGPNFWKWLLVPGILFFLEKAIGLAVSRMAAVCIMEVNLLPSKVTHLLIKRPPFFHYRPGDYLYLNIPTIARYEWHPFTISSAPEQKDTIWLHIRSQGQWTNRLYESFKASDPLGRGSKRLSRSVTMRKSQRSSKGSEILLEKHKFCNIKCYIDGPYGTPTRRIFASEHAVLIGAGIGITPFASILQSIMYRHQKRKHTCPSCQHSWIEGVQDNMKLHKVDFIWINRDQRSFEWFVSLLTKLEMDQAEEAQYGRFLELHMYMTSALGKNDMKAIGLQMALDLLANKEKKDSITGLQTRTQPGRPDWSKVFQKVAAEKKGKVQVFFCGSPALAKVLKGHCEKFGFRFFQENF

Row | Structure (SMILES) | z-score [1] | composite z-score [2] | z-score [3] | z-score [4] | z-score [5] | z-score [6] | z-score [7] | z-score [8] | z-score [9] | z-score [10]
1 | O=C1N(CCS(=O)(=O)c2ccccc2)c2ccccc2C[C@@]12COC(c1ccc(OCCCO)cc1)=N2 | -2.43 (inactive) | 0.0804 | 23.6 (active) | 8.71 (active) | 2.58 (inactive) | 0.764 (inactive) | -0.616 | 0.759 (inactive) | 1.04 (inactive) | -0.312
2 | O=C1C2C=CC(C(O)c3ccc(-c4ccccc4)s3)N(n3cnnc3)C2C(=O)N1Cc1ccccc1 (stereo not given) | -0.613 (inactive) | 0.284 | 2.44 (inactive) | 1.41 (inactive) | 0.605 (inactive) | 0.832 (inactive) | 0.0424 | -0.547 (inactive) | -0.149 (inactive) | -0.918
3 | CC(C)c1ccc(NN2C(C(O)c3cccc(O)c3)C=CC3C(=O)N(c4ccccc4)C(=O)C32)cc1 (stereo not given) | -0.833 (inactive) | 0.0523 | 8.05 (active) | 1.14 (inactive) | 1.5 (inactive) | 1.64 (inactive) | -0.83 | -2.01 (inactive) | -5.51 (inactive) | -4.13
4 | CCOC(=O)C[C@H]1[C@H](OC(=O)c2ccc(-c3ccccc3)cc2)[C@@H](NC(=O)c2ccc3ccccc3c2)c2cc(OCCCO)ccc2N1C(=O)Cc1ccc(OC)cc1 | 0.107 (inactive) | -0.304 | 2.49 (inactive) | 0.927 (inactive) | 1.21 (inactive) | 0.263 (inactive) | 0.452 | -1.1 (inactive) | -0.0144 (inactive) | -1.47
5 | CO[C@H]1O[C@H](CO)[C@@H](OC(=O)Nc2ccc(Oc3ccccc3)cc2)[C@H](OC(=O)Nc2ccccc2)[C@H]1OC(=O)Nc1ccccc1 | 0.415 (inactive) | 0.407 | 3.14 (inactive) | 1.09 (inactive) | 1.4 (inactive) | 0.766 (inactive) | 0.696 | -0.909 (inactive) | -3.18 (inactive) | -0.854
6 | CCCCC=C[C@@H](NC(=O)c1cccs1)c1ccccc1 | -1.05 (inactive) | 0.762 | 4.38 (inactive) | 0.669 (inactive) | 0.66 (inactive) | 1.38 (inactive) | 0.221 | -0.99 (inactive) | -0.568 (inactive) | 1.18
7 | COCCOC(=O)N1C(=O)[C@@]2(c3cc(C#CCNC(N)=O)ccc31)[C@H](c1ccc(O)cc1)N1[C@H](c3ccccc3)[C@H](c3ccccc3)OC(=O)[C@H]1[C@@H]2C(=O)Nc1nc2ccccc2s1 | 3.62 (inactive) | 0.144 | 1.13 (inactive) | -0.361 (inactive) | 0.284 (inactive) | -0.0972 (inactive) | 2.46 | 0.806 (inactive) | 0.969 (inactive) | 1.33
8 | CC1=C2[C@@H](CCc3ccccc3)OB(O)C[C@@H]2n2c(=O)n(-c3ccccc3)c(=O)n2C1 | -0.616 (inactive) | -0.347 | 1.57 (inactive) | 0.323 (inactive) | -0.318 (inactive) | -0.31 (inactive) | 0.417 | -0.416 (inactive) | -1.61 (inactive) | -0.939
9 | Cc1ccc([C@H]2C(C(=O)O)=C[C@@H](C)N2S(=O)(=O)c2ccc(C)cc2)cc1 | -0.832 (inactive) | -0.149 | 1 (inactive) | 0.587 (inactive) | 0.018 (inactive) | 0.39 (inactive) | -0.848 | 0.534 (inactive) | 0.259 (inactive) | 0.101
10 | CCOC(=O)[C@H]1C[C@H]2O[C@@]23C[C@H]1C(=O)N1CCCC1[C@@H]3O[Si](C)(C)C(C)(C)C (stereo not given in full) | -0.954 (inactive) | -0.0573 | 1.35 (inactive) | 0.23 (inactive) | 0.183 (inactive) | 0.158 (inactive) | -0.67 | 1.05 (inactive) | 0.302 (inactive) | -1.7
11 | COCCOC(=O)N1C(=O)[C@@]2(c3cc(C#CC4(O)CCCCCC4)ccc31)[C@H](C(=O)N1CCCCCCC1)[C@H]1C(=O)O[C@H](c3ccccc3)[C@H](c3ccccc3)N1[C@@H]2c1ccccc1OCCO | 0.139 (inactive) | 2.53 | 1.04 (inactive) | 1.53 (inactive) | 1.05 (inactive) | 1.07 (inactive) | 0.535 | 0.528 (inactive) | -0.409 (inactive) | 1.29
12 | CC(C)(C)N1CC=CC23O[C@@H]4/C=C\CCCOC(=O)C4[C@H]2C(=O)N(CCO)[C@@H]3C1=O (stereo not given in full) | 0.583 (inactive) | -0.552 | 0.806 (inactive) | 1.01 (inactive) | 0.17 (inactive) | 0.603 (inactive) | -0.495 | 1.58 (inactive) | 0.0377 (inactive) | 2.17
13 | Cc1ccc(S[C@]2(C(=O)O)CC(=O)N(C3Cc4ccccc4C3)[C@@H]2c2ccc(CO)cc2I)cc1 | -0.453 (inactive) | -0.0559 | 6.6 (inactive) | 1.1 (inactive) | 0.356 (inactive) | 0.474 (inactive) | -0.148 | 1.84 (inactive) | -2.99 (inactive) | -1.78
14 | O=C1C[C@]2(c3ccc([N+](=O)[O-])cc3)C(=O)N(CC(F)(F)F)c3cc(CO)ccc3[C@H]2N1CC12CC3CC(CC(C3)C1)C2 | 0.458 (inactive) | -0.629 | 0.56 (inactive) | -0.365 (inactive) | 0.12 (inactive) | 0.255 (inactive) | 0.229 | -0.347 (inactive) | 0.375 (inactive) | 0.0968
15 | COC(=O)[C@]1(Cc2ccccc2N=[N+]=[N-])N=C(c2ccc(OCCCO)cc2)O[C@@H]1c1ccccc1N=[N+]=[N-] | -1.19 (inactive) | -0.236 | 29.5 (active) | 27.4 (active) | -0.495 (inactive) | 6.35 (inactive) | 0.0559 | -0.877 (inactive) | 0.755 (inactive) | 0.677
16 | COC(=O)c1ccc(OC)c(/C=C\CC(OC(C)=O)c2ccccc2)c1 (stereo not given) | 0.0491 (inactive) | -0.795 | 8.02 (active) | 0.898 (inactive) | -0.358 (inactive) | 0.303 (inactive) | -0.0878 | 0.0248 (inactive) | 0.415 (inactive) | -1.65
17 | CN1C(=O)C2C=CC(C(O)c3ccccn3)N(Nc3ccccc3)C2C1=O (stereo not given) | -0.434 (inactive) | -0.093 | 0.844 (inactive) | 1.09 (inactive) | -0.197 (inactive) | 1.12 (inactive) | -0.669 | -1.35 (inactive) | -4.52 (inactive) | -2.9
18 | CC(C)NC(=O)[C@@]1(Cc2ccccc2I)c2ccccc2C(=O)N(Cc2ccccc2)[C@H]1c1ccc(CO)cc1 | -0.668 (inactive) | 0.018 | 4 (inactive) | 0.644 (inactive) | 1.19 (inactive) | 0.374 (inactive) | -0.0212 | 1.32 (inactive) | 1.07 (inactive) | 0.909
19 | N#Cc1ccc(NN2C(C(O)C3CCCCC3)C=CC3C(=O)N(c4ccccc4)C(=O)C32)cc1 (stereo not given) | -1.35 (inactive) | 0.545 | 13.2 (active) | 2.67 (inactive) | 3.79 (inactive) | 1.49 (inactive) | -0.911 | -2.02 (inactive) | -3.88 (inactive) | -3.01
20 | CC(=O)C1=CCC(c2ccccc2)N(S(=O)(=O)c2ccc(C)cc2)C1 (stereo not given) | -1.12 (inactive) | 0.157 | 2.75 (inactive) | 1.5 (inactive) | 1.4 (inactive) | 1.07 (inactive) | -0.26 | -0.179 (inactive) | -1.4 (inactive) | 0.0221
21 | CCOC(=O)C[C@H]1[C@H](OC(=O)c2ccccc2-c2ccccc2)[C@@H](NC(=O)c2ccc3ccccc3c2)c2cc(OCCCO)ccc2N1C(=O)c1ccc2ccccc2n1 | 0.0514 (inactive) | -0.193 | 4.5 (inactive) | 0.759 (inactive) | -0.62 (inactive) | 0.452 (inactive) | -0.429 | 0.349 (inactive) | 1.08 (inactive) | 0.803
